Measured values published in ChEMBL document CHEMBL4513216, “Probing the Open Global Health Chemical Diversity Library for Multistage-Active Starting Points for Next-Generation Antimalarials” (ACS Infect Dis, 2020).
The campaign covered roughly 65,000 compounds. About 2,100 (3.2%) showed an effect of 50% or more. The median lay at about -52%. Only a selection was taken, and strong results are over-represented in it overall.

What follows are compounds tested on Plasmodium falciparum (assay: Screen against P. falciparum Asexual Blood Stage (ABS), at 5uM). Conditions: tested at 5 uM.
Assay type: functional, Dd2
For `O=C(c1ccc(F)c(Cl)c1)N1C[C@H]2CC[C@@H](C1)N(Cc1ccccc1)C2`, the INHIBITION was 74.1%.
For `Cn1cc(CN2CC[C@@H]3[C@@H]2CCN3C(=O)Cc2cccc(F)c2)cn1`, the INHIBITION was -39.1%.
`Cc1ccc(CC(=O)N2CCN(CC(C)O)CC2)cn1` (stereo not drawn) gave an INHIBITION of -89.8%.
With `CN(Cc1ccccc1)c1ncccc1CNC1CN2CCC1CC2` (stereo not drawn) the INHIBITION was 62.6%.
For `Fc1cnc(N2CCO[C@H]3CN(CC4CCCCC4)C[C@H]32)nc1`, the INHIBITION was 34.2%.
Compound `Cc1cc(CN2CCC(CNS(=O)(=O)c3ccccc3F)CC2)c(C)o1` has an INHIBITION of 79.2%.
Compound `CN1C(=O)C2(CCN(CC3CC3)CC2)c2ccccc21` has an INHIBITION of 25.6%.
For `Cc1nnc(N2CC[C@@H](OCC3CC3)[C@@H](Cc3ccccc3)C2)s1`, the INHIBITION was 84.8%.
For `Cc1cc(CN2CC[C@H]3C[C@H](C(=O)N(C)C)O[C@@H]3C2)no1`, the INHIBITION was -20.9%.
Compound `CCN1CCN(Cc2csc(C(C)C)n2)CC1` has an INHIBITION of -17.1%.
With `Cc1n[nH]c2c1C(c1cc(F)cc(F)c1)SCC(=O)N2` (stereo not drawn) the INHIBITION was -23.5%.
With `COC(=O)c1ccc(C2SCC(=O)Nc3ccsc32)cc1` (stereo not drawn) the INHIBITION was -80.9%.
With `CC(Cc1cccc(Cl)c1)NC(=O)Nc1cnn(CC(N)=O)c1` (stereo not drawn) the INHIBITION was -5.01%.
For `CN(c1ncccc1C#N)C1CCN(CCc2ccncc2)CC1`, the INHIBITION was 30.8%.
`CCOCC(=O)NC(C)Cc1ccccc1Br` (stereo not drawn) gave an INHIBITION of -68.7%.
In the case of `COCCN1C[C@@H](C)[C@@]2(COCCN(C(=O)c3ccno3)C2)C1`, the INHIBITION is reported as -103%.
In the case of `CCN(Cc1cccnc1)CC1CCCO1` (stereo not drawn), the INHIBITION is reported as -162%.
For `Cn1cc(CN2CCN(CC3(c4ccccc4)CC3)CC2)cn1`, the INHIBITION was 78.9%.
Compound `CN1CCN(CC(NCc2ccc(F)c(F)c2)c2ccccc2)CC1` (stereo not drawn) has an INHIBITION of 83.8%.
`CN1CCC(N(Cc2ccco2)S(=O)(=O)c2cc(Br)ccc2Br)CC1` gave an INHIBITION of 76.2%.
With `CCC(C(=O)N1CCCSCC1)N1CCCC1=O` (stereo not drawn) the INHIBITION was -76.1%.
In the case of `CC(C)N(C)Cc1cncc2c1CCN(Cc1ccoc1)C2`, the INHIBITION is reported as -19.3%.
For `CCOc1ccc2ccccc2c1CNCC1CCS(=O)(=O)C1` (stereo not drawn), the INHIBITION was 74.9%.
With `c1cnc(N2CCC3(CN(CC4CCOC4)C3)C2)nc1` (stereo not drawn) the INHIBITION was -15.6%.
Work on `CC(Cc1ccc(Cl)cc1)N(C)C(=O)NCCS(C)(=O)=O` (stereo not drawn) yielded an INHIBITION of -65.7%.
Work on `COC(=O)CCC(=O)NC(C)Cc1ccccc1Br` (stereo not drawn) yielded an INHIBITION of -63.4%.
For `CN1CCCC1CCn1ccnc1-c1nc2ccccc2[nH]1` (stereo not drawn), the INHIBITION was 72.2%.
In the case of `CCN(CC)C[C@H]1CN2CC[C@H]1C[C@@H]2CNC(=O)Nc1ccsc1`, the INHIBITION is reported as 8.11%.
Work on `O=C(c1[nH]c2ccc(Cl)cc2c1Cl)N1CCC2(CC1)OCCO2` yielded an INHIBITION of -37.1%.
In the case of `CCCN(CC)c1cc(C2CCNCC2)nc(C)n1`, the INHIBITION is reported as -70.1%.
`CN(C)C1Cc2ccccc2N(S(=O)(=O)c2cccc(C#N)c2)C1` (stereo not drawn) was tested, and the INHIBITION was 76.6%.
`CN(C)CCCN(C)C1CCN(c2cccc(-c3cscn3)c2)CC1` showed an INHIBITION of 81.2%.
Work on `Cc1cccc(CN2C[C@H](OCc3ccccn3)[C@H]3COC[C@H]32)n1` yielded an INHIBITION of -21.3%.
In the case of `CC(C)CCC(=O)N1C[C@H]2CCN[C@H]2C1`, the INHIBITION is reported as -114%.
In the case of `O=C1NC2(CCc3ccccc31)CCN(Cc1cccnc1)C2` (stereo not drawn), the INHIBITION is reported as -111%.
For `CC(C)CN1CC[C@@H]2[C@@H]1CCN2C(=O)N(C)C`, the INHIBITION was -67.2%.
Compound `CCCn1ncc(CN2CCCC(C(=O)c3ccc(Cl)cc3C)C2)c1C` (stereo not drawn) has an INHIBITION of 78.4%.
`Cc1cc(CN2C[C@@H]3COC[C@]3(c3nnc(C)o3)C2)no1` gave an INHIBITION of -26.2%.
`Cc1ccc2c(n1)N(CC1CC1)CCN(Cc1ccco1)C2` gave an INHIBITION of -45.2%.
With `CCN(CC1CCCN(CCc2cccc(OC)c2)C1)C(=O)CN(C)C` (stereo not drawn) the INHIBITION was 83.3%.
With `O=C1C[C@@H]2[C@H](CCN2Cc2ccccn2)N1Cc1ccncc1` the INHIBITION was 19.2%.
`O=C(C[C@@H]1COC[C@H]2CN(Cc3cccnc3)C[C@@H]12)NCC1CC1` gave an INHIBITION of -71.5%.
`CC(c1cn2ccsc2n1)n1cc2[nH]cccc-2c1=O` (stereo not drawn) gave an INHIBITION of -134%.
Compound `COc1cc(CNC(C)Cn2cccn2)cc(Cl)c1OC` (stereo not drawn) has an INHIBITION of -35.2%.
With `O=S(=O)(c1cccnc1)N1C[C@@H]2COC[C@]2(CN2CCOCC2)C1` the INHIBITION was -111%.
`N#Cc1ccc(NC2CCN(c3ncccn3)CC2)cc1C(F)(F)F` was tested, and the INHIBITION was 5.54%.
Compound `CCCNC(=O)c1cn(C(C)(C)C)c2ncccc12` has an INHIBITION of -149%.
`CCCN1CCC(NC(=O)c2ccc(F)cc2I)CC1` was tested, and the INHIBITION was 71.1%.
Compound `NC1CCc2nc(-c3cccnc3)nc(Nc3ccc(F)cc3)c2C1` (stereo not drawn) has an INHIBITION of 87.1%.
Work on `CO[C@@H]1CCN(Cc2cccs2)[C@@H]2CN(Cc3ccncc3)C[C@@H]21` yielded an INHIBITION of 53.8%.
For `CN(C)C(=O)c1ccc(-c2cccc3c2CCNC3)o1`, the INHIBITION was -44.3%.
With `O=C(Cc1cccs1)N1CC[C@H]2[C@H]1CCN2Cc1cccnc1` the INHIBITION was 19.8%.
For `COC(=O)c1ccc(C2SCC(=O)Nc3c2cnn3C(C)(C)C)cc1` (stereo not drawn), the INHIBITION was -53.3%.
Work on `CCCN1C(=O)CC2(CCCNC2)C1=O` (stereo not drawn) yielded an INHIBITION of -90.5%.
With `CCC(=O)NCC(c1ccc(SC)cc1)N1CCc2sccc2C1` (stereo not drawn) the INHIBITION was 77.1%.
`Cc1c(C(=O)N2CCC(N3CCCCC3)CC2)n(C)c2ccc(Cl)cc12` showed an INHIBITION of 88%.
`O=C1CC[C@@H]2[C@@H](CCN2Cc2ccccn2)N1CC1CC1` was tested, and the INHIBITION was -65.4%.
`CC(C)CN1C(=O)C2(CCCC2)NC1c1cn(C)c(=O)n(C)c1=O` (stereo not drawn) gave an INHIBITION of -15.3%.
`COc1ccc(CNC(=O)C2=NN(c3ccc(C)cc3)C(=O)CN2)cc1` showed an INHIBITION of 75%.
`Cc1cccc(CN2C[C@@H]3COC[C@H](NS(C)(=O)=O)[C@@H]3C2)n1` showed an INHIBITION of -96.6%.
With `CC(Cn1cccn1)NCc1csc(-c2cccs2)n1` (stereo not drawn) the INHIBITION was -268%.
Compound `Cc1nc(CN2CCO[C@@H]3CC(COc4ccccn4)C[C@H]32)cs1` (stereo partly drawn) has an INHIBITION of -52.4%.
`Cn1cc(N2CC[C@@H]3CN(Cc4ccncc4)C[C@H]3C2=O)cn1` gave an INHIBITION of -102%.
With `CC(C)C(NC(=O)c1ccco1)C(=O)N1CCC2(CC1)OCCO2` (stereo not drawn) the INHIBITION was -80.1%.
Work on `Cc1ccc(CN2CCC3(CC2)C(=O)N(C)c2ccccc23)s1` yielded an INHIBITION of 3.77%.
Compound `OCCN1CCC(CNCc2ccc(Br)cc2)CC1` has an INHIBITION of 86.7%.
Work on `O=C(C1CNCCO1)N1CCCC(c2ccccc2)(c2ccccc2)C1` (stereo not drawn) yielded an INHIBITION of 79.5%.
Work on `CCc1ncc(CN2C[C@@H]3CC[C@H]2CN(C(=O)C2CCC2)C3)cn1` yielded an INHIBITION of -85.5%.
`Cc1nc[nH]c1CN(Cc1ccccc1)Cc1nccs1` gave an INHIBITION of 75.7%.
`Fc1ccc2c(C3=CCN(Cc4nnc(C5CCC5)o4)CC3)c[nH]c2c1` gave an INHIBITION of 83.9%.
With `N#Cc1cnc2ccccc2c1N1CCNCC1` the INHIBITION was -3.53%.
Work on `Cc1ccc(N2CCO[C@H]3CN(CC4CC4)C[C@H]32)nn1` yielded an INHIBITION of -15.6%.
For `Cc1n[nH]c(C)c1CC(=O)N1CCCN(C)C2(CCN(C)CC2)C1`, the INHIBITION was -107%.
With `Cc1cccc(C2(NCCCS(C)(=O)=O)CCCC2)c1` the INHIBITION was 88.9%.
With `CCc1noc(CN(C)CCC(=O)Nc2ccc(C#N)c(Cl)c2)n1` the INHIBITION was 11.3%.
In the case of `CCN1CCCN(S(=O)(=O)c2cc3ccccc3o2)CC1`, the INHIBITION is reported as 84.3%.
For `Cc1ncc(CN2C[C@H]3CC(OCc4ccccc4)C[C@H]3C2)cn1` (stereo partly drawn), the INHIBITION was -74.6%.
For `COc1cccc(CN(Cc2ccco2)Cc2[nH]cnc2C)c1`, the INHIBITION was 86.4%.
Work on `NCC1CCN(C2CCN(c3ccc(-c4ccco4)cc3)CC2)C1` (stereo not drawn) yielded an INHIBITION of 91%.
`CCc1ccc(OCC(=O)N2CCN(CC)CC2)cc1` showed an INHIBITION of -123%.
Compound `Cc1cccc(CN2CCN(C(=O)N(C)C)[C@@H]3CS(=O)(=O)C[C@@H]32)n1` has an INHIBITION of -85.1%.
Work on `CCOc1cc(CNCCCn2ccnc2)cc(Cl)c1OCC` yielded an INHIBITION of 77.3%.
In the case of `Cc1noc(C)c1CN1CCCC2(CCN(CC3CCCC3)C2)C1` (stereo not drawn), the INHIBITION is reported as 83.1%.
In the case of `Fc1ccc2[nH]c3c(c2c1)CCN1C(c2ccccn2)N2CCC31CC2` (stereo not drawn), the INHIBITION is reported as 81.2%.
`Cc1oncc1C(=O)N1CC[C@H]2[C@H]1CCN2Cc1ccccn1` showed an INHIBITION of -23.4%.
`COc1cc(CNCCNC(=O)c2ccc(O)cc2)ccc1SC` gave an INHIBITION of 26.9%.
In the case of `O=C1[C@H]2CN(Cc3ccoc3)C[C@H]2CN1Cc1cccnc1`, the INHIBITION is reported as -10%.
With `CO[C@@H]1CCN(Cc2ccoc2)C[C@@H]1Cc1ccccc1` the INHIBITION was 89%.
Work on `CC(C)N1CCCC(Cc2nccnc2Cl)C1` (stereo not drawn) yielded an INHIBITION of -59.8%.
With `COc1ccc(CN2C[C@H]3CN(c4cncnc4)C(=O)[C@H]3C2)cc1` the INHIBITION was -49.1%.
`Cc1ncsc1CN1C[C@@H]2CCCO[C@@H]2[C@H](Nc2ccccn2)C1` showed an INHIBITION of -27.2%.
`CCc1noc(C(C)N2CCN(CC)CC2)n1` (stereo not drawn) showed an INHIBITION of -70%.
Work on `CCc1noc(CC)c1CC(=O)N1CCN(C(C#N)C(C)C)CC1` (stereo not drawn) yielded an INHIBITION of -154%.
`CC(C)(C)CN1CCCC2(CCN(C(=O)c3ccc(O)nc3)C2)C1` (stereo not drawn) showed an INHIBITION of -154%.
`c1cnc(N2C[C@H]3CN(CC4CCOC4)C[C@H]3C2)nc1` (stereo partly drawn) showed an INHIBITION of -53%.
In the case of `COCCNc1c(C#N)c2c(c3nncn13)CN(C)CC2`, the INHIBITION is reported as -128%.
`Cc1ncc(CNCCO)c2cc(C(=O)c3ccc(Br)cc3)oc12` gave an INHIBITION of 89.3%.
Compound `CN(C)C(=O)COC[C@@]12CCC[C@@H]1CNC2` has an INHIBITION of -23.4%.
Compound `CCCc1nc(N2CCCC3(CCNC3)C2)c2cnn(C)c2n1` (stereo not drawn) has an INHIBITION of -53.5%.
`CNC(=O)[C@H]1C[C@@H]2CN(C(=O)c3ccncc3F)C[C@@H]2N1C` showed an INHIBITION of -96.9%.
With `Cc1ccc(CN2C[C@@H]3CN(c4ncccn4)C[C@@H]3C2)cc1` the INHIBITION was -62.8%.
In the case of `CC(C)(C)c1n[nH]c(C2CN(CC3CCC3)CCO2)n1` (stereo not drawn), the INHIBITION is reported as -108%.
`Cc1cnc(CN2CC=C(c3c[nH]c4ncccc34)CC2)o1` was tested, and the INHIBITION was 12.6%.
